This is part of a sample that, as a whole, favours compounds with a hit. Of some 83,000 tested, about 20% had one in any assay.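 Note: values are percent growth. 100 is the growth of untreated cells, values between 100 and 0 indicate rising inhibition; between -100 and 0 indicates cell death.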 Unmarked numbers belong to inactive results. Active and inactive are the calls of the source.
These compounds were tested on UACC-62 melanoma (assay: NCI-60 one-dose screen, 48 h (100 = growth as untreated, 0 = no growth, -100 = all killed)). Details: 10 µM unless noted.
Method: Growth inhibition of the UACC-62 human tumor cell line is measured as a screen for anti-cancer activity. Cells are grown in 96 well plates and exposed to the test compound for 48 hours. Compounds are tested at a single concentration, which is 10^-5 M for most compounds. The reported endpoint is percent growth (GI% or GIPRCNT), where numbers from 0 - 100% represent growth inhibition, and numbers from -100% - 0 represent cell death. For example, a value of 40 represents 60% growth inhibition. A value of 0 means no net growth occurred over the course of the experiment. A value of -40 indicates 40% of cells at the beginning of the experiment died by the end of the experiment. A value of -100 means all cells are dead at the end of the experiment.
NCI-60 Human Tumor Cell Lines Screen was performed using the standard one-dose NCI protocol, which is described in more detail at https://dtp.cancer.gov/discovery_development/nci-60/default.htm.
Compounds with GIPRCNT values below 10 were considered active. Activity score was based on GIPRCNT using the following formula: […]
Score is 0 for GIPRCNT values of 100 or above, 50 for GIPRCNT values of 0, and 100 for GIPRCNT values of -100.

With `COc1ccc(-c2nnc(N3CCN(C(=O)CN4CCN(c5ccc(OC)cc5)CC4)CC3)nc2-c2ccc(OC)cc2)cc1` the growth was -48.2% (active).
In the case of `O=C(Nc1cccc(-c2cccc(F)c2)c1)C1CCN(Cc2cccc3cccnc23)CC1`, the growth is reported as -44.8% (active).
With `COc1cc(-c2csc(NC(=O)Nc3ccc(Cl)cc3)n2)cc(OC)c1OC` the growth was -7.54% (active).
`NS(=O)(=O)c1ccc(C2C3=C(CCCC3=O)OC3=C2C(=O)c2ccccc2C3=O)cc1` (stereo not given) was tested, and the growth was -59.7% (active).
In the case of `COc1cc2c(Nc3ccc(NC(=O)Nc4ccc(Cl)c(C(F)(F)F)c4)c(Cl)c3)ncnc2cc1OCCCN1CCN(C)CC1`, the growth is reported as 0.23% (active).
`C=C(C)[C@@H]1CC[C@]2(C(=O)OCCOCCOCC[P+](c3ccccc3)(c3ccccc3)c3ccccc3)CC[C@]3(C)[C@H](CC[C@@H]4[C@@]5(C)CC[C@H](OC(C)=O)C(C)(C)[C@@H]5CC[C@]43C)[C@@H]12` was tested, and the growth was -86.5% (active).
In the case of `C=C1C(=O)O[C@H]2[C@H]1CC/C(COC(=O)c1cn(C)c3ccccc13)=C\CC[C@@]1(C)O[C@@H]21`, the growth is reported as -51.1% (active).

Going from `Cc1c(Br)cccc1NC(=O)c1sc2nc3c(cc2c1N)CN(Cc1ccccc1)CC3` to `Cc1c(Cl)cccc1NC(=O)c1sc2nc3c(cc2c1N)CCCCCC3`, the growth rises from 28.1% to 32%.

Compared with `COc1cc(/C=C/CO)cc(OC)c1O[C@@H]1O[C@H](CO)[C@@H](O)[C@H](O)[C@H]1O`, `COc1ccc(C(=O)c2cc(F)c(F)c(OC)c2F)cc1OC(=O)CCl` is lower in growth: 100% for the first, 31.7% for the second.

Going from `C=C1C(=O)O[C@H]2[C@H]1CC/C(COC(=O)CCCCCCC(=O)OC/C1=C/CC[C@@]3(C)O[C@H]3[C@H]3OC(=O)C(=C)[C@@H]3CC1)=C\CC[C@@]1(C)O[C@@H]21` to `C=C1C(=O)O[C@H]2[C@H]1CC/C(COC(=O)CCCCC(=O)OC/C1=C/CC[C@@]3(C)O[C@H]3[C@H]3OC(=O)C(=C)[C@@H]3CC1)=C\CC[C@@]1(C)O[C@@H]21`, the growth rises from 42.3% to 48.3%.

Going from `COc1cc(/C=C/C(=O)c2cccs2)ccc1OCc1ccc(Cl)nc1` to `CCCCn1c(=O)c(/C=C/C(=O)/C=C/c2ccc(OC)cc2)cc2cc(Cl)ccc21`, the growth rises from 71.3% to 76.2%.

First: CNC(=O)c1cc(Oc2ccc3c(c2)sc2nc(-c4ccc(NC(C)=O)cc4)cn23)ccn1
Second: O=c1[nH]nc(-c2ccccc2)c2sc(NC(=S)Nc3ccc(Cl)cc3)nc12
The growth of the first is lower: 46.7% for the first, 92.6% for the second.

Compared with `Cc1nccc2c3ccc(OCc4cn(-c5ccc(Br)cc5)nn4)cc3n(CC(C)C)c12`, `Cc1cc(C)cc(Nc2nccc(-c3c(-c4ccc(F)cc4)ncn3C3CCNCC3)n2)c1` is lower in growth: 38.4% for the first, 21.6% for the second.

First: CS(=O)(=O)O[C@@H]1C(=O)N(c2cc3c4ccccc4ccc3c3ccccc23)[C@H]1c1ccc(F)cn1
Second: COc1ccc2nc(-c3ccc(Cl)cc3)cc(C(=O)N3N=C(c4ccc(N)cc4)CC3c3ccccc3)c2c1 (stereo not given)
The growth of the first is lower: 34% for the first, 37% for the second.

Going from `CSc1nc(-c2cccs2)c2c(N)[nH]nc2n1` to `Cc1nnc(/N=C2\NC(=O)/C(=C/c3ccsc3)S2)s1`, the growth rises from 93.7% to 102%.

Going from `CCN(CC)CC#CCOC(=O)[C@]1(C)CCC[C@]2(C)[C@H]3C[C@H]4C(C(C)C)=C[C@]3(CC[C@H]21)[C@@H]1C(=O)CCC(=O)[C@@H]14` to `C#CCOC(=O)[C@]1(C)CCC[C@]2(C)[C@H]3C[C@H]4C(C(C)C)=C[C@]3(CC[C@H]21)[C@@H]1C(=O)CCC(=O)[C@@H]14`, the growth falls from 70.5% to 63.1%.

First: S=C(Nc1ccccc1)c1ccccn1
Second: Cc1nc2sc(C(=O)Nc3ccccc3)c(N)c2cc1C(C)O (stereo not given)
The growth of the first is higher: 90.3% for the first, 29.5% for the second.

Going from `OCCNc1nc(NCCO)nc(Nc2ccc(C3=NN(c4cc(Cl)cc(Cl)c4)C(c4ccc(C(F)(F)F)cc4)C3)cc2)n1` (stereo not given) to `CCCCc1nc(Cl)c(C2CC(c3ccc(Cl)cc3)=NN2c2cc(Cl)cc(Cl)c2)[nH]1` (stereo not given), the growth rises from 47.1% to 78.2%.

First: COCCOCCOCc1n(Cc2ccc3ccccc3n2)c2ccccc2[n+]1Cc1ccc2ccccc2n1
Second: Cc1ccc(C2=N[C@H]3CCC[C@@H]3N(c3ccccc3)C(C(Cl)Cl)=N2)cc1
The growth of the first is lower: 14.5% for the first, 105% for the second.

Compared with `S=c1ssnc1-c1cc2ccccc2o1`, `COc1ccc(N(C)c2nc(Cl)nc3ccn(C)c23)cc1` is lower in growth: 86.6% for the first, 39.1% for the second.

First: Cc1cccc(C)c1NCc1nnc(-c2ccc(O)cc2)o1
Second: Cc1ccc(SC2c3ccc(C)cc3Oc3nc(N)c(C#N)c(N)c32)cc1 (stereo not given)
The growth of the first is lower: 100% for the first, 103% for the second.

`CCCCC1=c2c([nH]c3ccc(OC)cc23)=NC2C=CC=NC12` (stereo not given) and `CCOC(=O)C1=C(C)n2nc(CC#N)c(C#N)c2NC1c1ccc(CC)cc1` (stereo not given) are the same in growth: 94.5% for the first, 94.5% for the second.

Compared with `CC(C)(C)c1ccc(O)c(Cc2cc(C(C)(C)C)ccc2O)c1`, `Nc1cc(N)c(S(=O)(=O)O)cc1N=Nc1cc([N+](=O)[O-])ccc1O` is higher in growth: 87.8% for the first, 92.1% for the second.

`Cc1nc(C)c(C)nc1C` showed a growth of 101%.

From PubChem BioAssay (NCI)
